The results in this text go back to PubChem BioAssay.

Active and inactive are the calls of the source.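 The calls were made as follows, unless noted: active = visual image review flags a hit and inhibition of aggregation exceeds 20%; inconclusive = visual hit but inhibition at or below 20%; inactive = no hit on visual image review.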

Experiment [1] can be described thus: inhibitors of TNFa-induced NFkB p65 translocation, primary screen, imaging, HUVEC, MLSMR starter and 10KST1 sets (AID 438;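 active = inhibition above 20% together with a positive visual image hit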;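 also: compound added about 3h40 before a 20 min TNFalpha stimulation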;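 as to inhibition: signal is the nuclear over cytoplasmic p65 intensity ratio per well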). As to conditions: HUVEC TNFa-induced p65 nuclear translocation; cell count: measured here: nuclei count (cytotoxicity indicator), at 2.08 µM; inhibition: at 2 µM, stronger effect = higher value, 0% TNFa-plus-vehicle, 100% no-TNFa wells.
Experiment [2] is described as follows: reduction of polyQ htt aggregates in cells – imaging, exon1htt(103Q)mCFP cells, high-content imaging, primary screen (AID 483).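 Also: compound exposure lasted 3 days before fixation.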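 As to nuclei count: percent of the per-plate median nuclei count of sample wells.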 As to conditions: exon1htt(103Q)mCFP cell line, aggregate imaging, at 2 µM; inhibition of aggregation: stronger effect = higher value; nuclei count: measured here: cell count, toxicity.
The nature of experiment [3]: endothelial E-selectin expression blockers – imaging, HUVEC, immunofluorescence, MLSMR starter and 10KST1 sets, primary screen (AID 487;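 active = visually confirmed hit in the image check and inhibition above 20%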;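 as to inhibition: signal is fraction of cell area covered by stained E-selectin grains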;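 as to nuclei count: 100% = median nuclei count of all wells on the same plate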). The following applies: HUVEC TNFalpha-induced E-selectin immunofluorescence imaging, at 2 µM; inhibition: stronger effect = higher value; nuclei count: measured here: cell number, toxicity.
For experiment [4], the target named is Voltage-gated potassium channel subunit beta-2 (Rattus norvegicus) (UniProt P62483). Nature of the experiment: inhibitors of rat Kvbeta2 reductase activity – biochemical, NADPH fluorescence, primary screen (AID 622;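 active = fluorescence slope higher than the sample average by over 3 SD, cut at about -0.22 in these data, passing the limit was not always enough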;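 also: slope of raw intensity against log time taken from 70 to 1610 s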). As to conditions: recombinant KvBeta, 4-cyanobenzaldehyde reduction, at 10 µM, stronger effect = higher value.
Chain of Voltage-gated potassium channel subunit beta-2 (Rattus norvegicus) (P62483 whole entry, looked up): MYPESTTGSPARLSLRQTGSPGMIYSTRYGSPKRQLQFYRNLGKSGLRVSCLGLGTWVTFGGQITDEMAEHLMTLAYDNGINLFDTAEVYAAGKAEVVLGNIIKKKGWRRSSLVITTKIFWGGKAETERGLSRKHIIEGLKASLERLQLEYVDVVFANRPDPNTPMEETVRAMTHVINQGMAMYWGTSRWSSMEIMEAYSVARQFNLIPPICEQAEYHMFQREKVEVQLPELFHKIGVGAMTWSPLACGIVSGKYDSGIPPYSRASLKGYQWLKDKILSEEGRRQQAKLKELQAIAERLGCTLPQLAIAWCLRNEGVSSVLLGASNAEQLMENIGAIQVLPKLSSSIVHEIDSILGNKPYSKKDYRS
For experiment [5] the target is unchanged. Nature of the experiment: enhancers of rat Kvbeta2 NADPH turnover – biochemical, NADPH fluorescence, primary screen (AID 623;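 active = NADPH fluorescence slope more negative than the mean of all samples by about 3 SD, 99.7% confidence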;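 also: fluorescence intensity change per second fitted from 20 to 320 s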). The following applies: Recombinant KvBeta, NADPH fluorescence decrease slope, 10 min; at 10 µM; stronger effect = lower value.
Experiment [6] deals with Alpha-2C adrenergic receptor (Homo sapiens) (UniProt P18825). Briefly: compounds altering alpha2C-coupled GIRK flux – cell-based, HEK293 alpha2C/GIRK1/2, thallium flux, primary screen (AID 624;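 active = fluorescence slope after compound addition differing from the mean of all screened samples at 99.7% confidence, in either direction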;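 also: slope of fluorescence ratio to pre-addition baseline per second over 15 to 24 s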). The following applies: thallium flux BTC fluorescence, at 10 µM, actives lie on both sides.
Chain of Alpha-2C adrenergic receptor (Homo sapiens) (P18825 whole entry, looked up): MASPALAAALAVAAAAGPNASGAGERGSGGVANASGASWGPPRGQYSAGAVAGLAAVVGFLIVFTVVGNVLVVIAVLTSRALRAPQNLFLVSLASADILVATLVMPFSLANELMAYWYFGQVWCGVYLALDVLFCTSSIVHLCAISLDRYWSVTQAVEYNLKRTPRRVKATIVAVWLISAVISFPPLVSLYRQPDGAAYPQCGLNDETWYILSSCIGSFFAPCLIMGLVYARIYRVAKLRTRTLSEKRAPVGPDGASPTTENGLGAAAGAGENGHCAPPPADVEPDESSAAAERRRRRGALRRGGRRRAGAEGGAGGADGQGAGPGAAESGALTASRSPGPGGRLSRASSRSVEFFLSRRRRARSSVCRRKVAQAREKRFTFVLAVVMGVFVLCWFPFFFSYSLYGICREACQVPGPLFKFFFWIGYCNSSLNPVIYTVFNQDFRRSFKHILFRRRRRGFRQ
Experiment [7] is described as follows: blockers of RIG-like receptor reporter activation – cell-based, Sendai virus stimulus, luciferase, 10K MLSCN set, TLR/RLR signaling modifier project, primary screen (AID 602276;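 active = inhibition at or above 50% at 10 µM; inactive = inhibition below 50%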;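 also: firefly luciferase from ISG56 promoter only with Renilla not read in this screen; 0% = Sendai virus plus DMSO and 100% = medium plus DMSO without virus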). As to conditions: HEK293 RL24 IRF3 luciferase reporter, at 10 µM, stronger effect = higher value. (In general: In a reporter assay the amount or activity of a reporter protein is the signal.)
The nature of experiment [8]: TLR3 IRF3 reporter activation blockers – cell-based, poly I:C stimulus, luciferase, 10K MLSCN set, primary screen (AID 602277;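 active = inhibition of the reporter signal at or above 50%; inactive = inhibition below 50%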). As to conditions: HEK293-TLR3 RL24 IRF3 luciferase reporter, at 10 µM, stronger effect = higher value.

The inhibition is the relative decrease from the control value, in per cent. For `O=C1OC2(c3ccccc3)C3CCCC2C13`, the cell count in experiment [1] came to 340. For the same molecule, the inhibition was -1.1% (inactive) in experiment [1], 5.3% (inactive) in experiment [3], 16% (inactive) in experiment [7] and 15.6% (inactive) in experiment [8]. The inhibition of aggregation in experiment [2] is 7.7% (inactive). For the same molecule, the nuclei count in experiment [2] was determined as 94.1%; in experiment [3], 107%. Further, the fluorescence slope in experiment [4] was -0.548 (inactive). Besides, the NADPH fluorescence slope in experiment [5] is -7.3e-05 (inactive). For the same molecule, the slope in experiment [6] was 0.00538 (inactive).
With `Nc1ncnc2oc(-c3ccco3)c(-c3ccco3)c12`, the cell count in experiment [1] amounted to 413. Moreover, the inhibition in experiment [1] is -3.3% (inactive); in experiment [3] it was -29.9% (inactive); in experiment [7] it was -5.47% (inactive); in experiment [8], -31.5% (inactive). In addition, the inhibition of aggregation in experiment [2] is 15.7% (inactive). Further, the nuclei count was found to be 84.7% in experiment [2] and 111% in experiment [3]. The fluorescence slope in experiment [4] is -0.49 (inactive). In addition, the NADPH fluorescence slope in experiment [5] is -1.2e-05 (inactive). Moreover, the slope in experiment [6] is 0.00377 (inactive).
On to `COC(=O)c1ccc(NC2(C#N)C(=O)Nc3ccccc32)cc1` (configuration not stated), for which, in experiment [1], the cell count came to 246. Besides, the inhibition was 7.6% (inactive) in experiment [1], -208% (inactive) in experiment [3], 19% (inactive) in experiment [7] and 8.66% (inactive) in experiment [8]. In addition, in experiment [2], the inhibition of aggregation is 15% (inactive). The nuclei count in experiment [2] was determined as 95.5%; in experiment [3], 116%. Further, the fluorescence slope in experiment [4] was -0.408 (inactive). In addition, the NADPH fluorescence slope in experiment [5] was -1.9e-05 (inactive). In addition, the slope in experiment [6] is 0.00466 (inactive).
With `COCCn1nnnc1C(c1cccs1)N1CCN(c2cc(C)ccc2C)CC1` (configuration not stated), the cell count in experiment [1] stood at 203. Besides, the inhibition in experiment [1] was 11.4% (inactive); in experiment [3] it was -2.6% (inactive); in experiment [7], 11.1% (inactive); in experiment [8], 16.2% (inactive). For the same molecule, the inhibition of aggregation in experiment [2] is -9% (inactive). For the same molecule, the nuclei count in experiment [2] is 84.8%; in experiment [3], 96.9%. For the same molecule, in experiment [4], the fluorescence slope is -0.618 (inactive). The NADPH fluorescence slope in experiment [5] was 2e-05 (inactive). Besides, the slope in experiment [6] is 0.00567 (inactive).
For the molecule `CCn1c(=O)c(=O)[nH]c2cc(C(=O)N3CCN(c4ccccc4F)CC3)ccc21`, the cell count in experiment [1] was 688. Also, the inhibition in experiment [1] was -6.1% (inactive); in experiment [3], -16.5% (inactive); in experiment [7], 5.11% (inactive); in experiment [8] it was 6.91% (inactive). Besides, the inhibition of aggregation in experiment [2] is -40.8% (inactive). The nuclei count in experiment [2] stood at 81.5%; in experiment [3], 110%. In addition, the fluorescence slope in experiment [4] is -0.594 (inactive). In addition, the NADPH fluorescence slope in experiment [5] was -3e-05 (inactive). Also, in experiment [6], the slope is 0.0083 (inactive).
On to `Cn1c(=O)c2c(nc(NCCNC(=O)c3ccco3)n2Cc2ccccc2Cl)n(C)c1=O`, for which the cell count in experiment [1] worked out at 424. In addition, the inhibition in experiment [1] is 7.1% (inactive); in experiment [7] it was -7.85% (inactive); in experiment [8], 2.32% (inactive). Also, in experiment [2], the inhibition of aggregation is 1.7% (inactive). The results for the nuclei count in experiment [2] and in experiment [3] were 98.3% and 136%, respectively. In addition, the fluorescence slope in experiment [4] was -0.354 (inactive). For the same molecule, the NADPH fluorescence slope in experiment [5] was -2.6e-05 (inactive). The slope in experiment [6] is 0.00598 (inactive).
For `COc1ccc(C(=O)Nc2cccc(C)c2)cc1S(=O)(=O)N1CCOCC1`, in experiment [1], the cell count came out at 550. Besides, the inhibition in experiment [1] is -25.9% (inactive); in experiment [3], -48.3% (inactive); in experiment [7], 6.15% (inactive); in experiment [8] it was 3.92% (inactive). The inhibition of aggregation in experiment [2] was 0.7% (inactive). Also, the figures for the nuclei count in experiment [2] and in experiment [3] were 102% and 111%, respectively. The fluorescence slope in experiment [4] was -0.572 (inactive). In addition, in experiment [5], the NADPH fluorescence slope is -5.7e-05 (inactive). Also, the slope in experiment [6] is 0.0063 (inactive).
As for `O=C(CCn1c(=O)sc2ccccc21)Nc1nccs1`, the cell count in experiment [1] stood at 575. Further, the inhibition in experiment [1] was -22.3% (inactive); in experiment [3] it was -53% (inactive); in experiment [7], -21.2% (inactive); in experiment [8], -66.6% (inactive). In addition, the inhibition of aggregation in experiment [2] is 4.1% (inactive). Also, the figures for the nuclei count in experiment [2] and in experiment [3] were 65.7% and 98.6%, respectively. Further, the fluorescence slope in experiment [4] is -0.618 (inactive). For the same molecule, in experiment [5], the NADPH fluorescence slope was 3e-05 (inactive). Besides, the slope in experiment [6] was 0.00595 (inactive).
For `COc1ccc(C(=O)Nn2c(C3CCC3)nc3ccccc3c2=O)c(OC)c1`, the cell count in experiment [1] was 657. For the same molecule, the inhibition in experiment [1] is -10.2% (inactive); in experiment [3] it was 14.7% (inactive); in experiment [7], -0.704% (inactive); in experiment [8] it was 5.08% (inactive). Moreover, the inhibition of aggregation in experiment [2] was -14% (inactive). Besides, the nuclei count in experiment [2] came out at 111%; in experiment [3] it was 129%. The fluorescence slope in experiment [4] was -0.585 (inactive). Besides, the NADPH fluorescence slope in experiment [5] is -7.6e-07 (inactive). For the same molecule, the slope in experiment [6] was 0.00893 (inactive).
Take `CCCC(=O)NCCc1cc2c(C)ccc(C)c2[nH]c1=O`: the cell count in experiment [1] is 592. Further, the inhibition in experiment [1] was -4.8% (inactive); in experiment [3], -9% (inactive); in experiment [7] it was 9% (inactive); in experiment [8], 10.9% (inactive). Also, the inhibition of aggregation in experiment [2] was -1.1% (inactive). Also, the nuclei count amounted to 114% in experiment [2] and 117% in experiment [3]. The fluorescence slope in experiment [4] is -0.557 (inactive). Also, the NADPH fluorescence slope in experiment [5] was -2.9e-05 (inactive). In addition, in experiment [6], the slope is 0.00601 (inactive).
As to `COC(=O)Nc1sc2c(c1C(=O)N1CCOCC1)CCC(C)C2` (configuration not stated), in experiment [1], the cell count was 324. In addition, the inhibition in experiment [1] is -10.6% (inactive); in experiment [3] it was 2.3% (inactive); in experiment [7], 7.08% (inactive); in experiment [8], -3.14% (inactive). The inhibition of aggregation in experiment [2] was -10.8% (inactive). Also, the nuclei count in experiment [2] was found to be 118%; in experiment [3], 75.2%. In addition, the fluorescence slope in experiment [4] was -0.409 (inactive). In addition, the NADPH fluorescence slope in experiment [5] is 6.2e-06 (inactive). Moreover, the slope in experiment [6] was 0.00394 (inactive).
Take `Brc1ccc2[nH]c3nc(SCCN4CCOCC4)nnc3c2c1`: in experiment [1], the cell count came out at 683. The inhibition in experiment [1] is -6.3% (inactive); in experiment [3] it was -31.6% (inactive); in experiment [7], -18.9% (inactive); in experiment [8], -40.9% (inactive). For the same molecule, in experiment [2], the inhibition of aggregation was 9% (inactive). Also, the nuclei count worked out at 84.2% in experiment [2] and 114% in experiment [3]. In experiment [4], the fluorescence slope is -0.56 (inactive). Further, the NADPH fluorescence slope in experiment [5] is 1.6e-05 (inactive). Moreover, the slope in experiment [6] was 0.00594 (inactive).
`CCOc1ccc(Nc2nc(Cc3nnc(SCC(N)=O)o3)cs2)cc1`: the cell count in experiment [1] is 453. The inhibition was 6.7% (inactive) in experiment [1], 9.26% (inactive) in experiment [7] and 14% (inactive) in experiment [8]. Besides, the inhibition of aggregation in experiment [2] is -0.8% (inactive). Further, the nuclei count in experiment [2] amounted to 104%; in experiment [3] it was 154%. Further, the fluorescence slope in experiment [4] is -0.608 (inactive). Also, the NADPH fluorescence slope in experiment [5] is -2.2e-05 (inactive). The slope in experiment [6] is 0.00638 (inactive).
As for `CCOc1ccc(C2C(C#N)=C(N)Oc3cc(C)n(Cc4ccco4)c(=O)c32)cc1OC` (configuration not stated), the cell count in experiment [1] amounted to 746. Moreover, the inhibition in experiment [1] was 2.4% (inactive); in experiment [3] it was -11.3% (inactive); in experiment [7], 7.22% (inactive); in experiment [8], 11.1% (inactive). Further, the inhibition of aggregation in experiment [2] is 9.6% (inactive). Besides, the results for the nuclei count in experiment [2] and in experiment [3] were 74% and 105%, respectively. Moreover, the fluorescence slope in experiment [4] is -0.491 (inactive). In experiment [5], the NADPH fluorescence slope is -2e-05 (inactive). In addition, in experiment [6], the slope is 0.00471 (inactive).
